Screens deposited in PubChem BioAssay by National Center for Advancing Translational Sciences (NCATS).
HT1080NT lethal: qHTS for induction of synthetic lethality in tumor cells producing 2HG: qHTS for the HT-1080-NT fibrosarcoma cell line. HT-1080-NT fibrosarcoma viability, CellTiter-Glo ATP luminescence, 48 h. Potency, µM (titrated, usually from 46.1 µM), for inactives: at the highest dose activity, negative = less viability, actives largely listed as cytotoxic. 360,000 compounds, 1.6% hits;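 also: NT is the 2HG producing partner of a matched IDH1 knockdown line; potency is read from the fitted curve at half-maximal effect; 0% = DMSO-treated cells and -100% = media-only wells without cells; nearly all actives have a fitted effect of over 55% in size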
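A 48-hour cytotoxicity screen used HT-1080-NT cells plated 2 hours before compound delivery. ATP-based CellTiter-Glo luminescence measured viability, normalized to DMSO and no-cell controls.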
HT1080 IDH1KD tx: qHTS for induction of synthetic lethality in tumor cells producing 2HG: qHTS for the HT-1080-IDH1KD cell line; HT-1080 IDH1 knockdown viability, ATP luminescence, 48 h; Potency, µM (series often up to 46.1 µM), for the others: top-dose activity, negative = toxicity, usual class: cytotoxic; 360,000 compounds, 2% hits; AID 686971, 2013;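 also: potency is read from the fitted curve at half-maximal effect; 0% = DMSO wells and -100% = cell-free medium wells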
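After a 2 h attachment period, IDH1KD HT-1080 cells took pin-transferred compound for 48 h at 37 °C; ATP-based luminescence after 10 min room-temperature reagent incubation reported viability.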
TDP1 cell noCPT: qHTS for Inhibitors of human tyrosyl-DNA phosphodiesterase 1 (TDP1): qHTS in cells in absence of CPT; DT40 Tdp1-/- hTDP1 cells, no CPT, ATP luminescence, 48 h; Potency, µM (doses to about 46.2 µM), for inactives: at the highest dose activity change, negative = growth inhibition, most hits filed as inhibitors; 420,000 compounds, 15% hits; AID 686978, 2013; also: potency is read from the fitted curve at half-maximal effect; nearly all actives have a fitted effect of over 55% in size
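Compound effects on proliferation are scored in DT40 Tdp1-/-;hTDP1 cells in the absence of CPT. ATP levels (CellTiter-Glo luminescence) are recorded after a ≥48 hr, 37 °C incubation.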
DT40 TDP1 CPT: qHTS for Inhibitors of human tyrosyl-DNA phosphodiesterase 1 (TDP1): qHTS in cells in presence of CPT; chicken DT40 Tdp1-/-;hTDP1 cells + 20 nM CPT, ATP luminescence, 48 h; Potency, µM (doses to about 46.2 µM), for inactives: at the highest dose activity change, negative = growth inhibition, most hits filed as inhibitors; 420,000 compounds, 12% hits; AID 686979, 2013; also: potency is read from the fitted curve at half-maximal effect; nearly all actives have a fitted effect of over 55% in size
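Cell growth measured by CellTiter-Glo luminescence after a minimum 48 h, 37 C compound exposure with 20 nM CPT in Tdp1-knockout DT40 cells stably expressing hTDP1, seeded 400/well; qHTS titration format.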
ALOX12 inh: Primary qHTS assay for inhibitors of human arachidonate 12S-lipoxygenase (ALOX12): Round 2. Polyunsaturated fatty acid lipoxygenase ALOX12 (Homo sapiens), P18054. purified 12hLO, xylenol orange hydroperoxide absorbance. Potency, µM (highest dose often 108 µM), for inactives: at the top dose activity change, negative = inhibition, hits mostly inhibitors. 580,000 compounds, 1.1% hits. AID 1671190, 2021; also: potency is read from the fitted curve at half-maximal effect
Target sequence (P18054 whole entry, looked up): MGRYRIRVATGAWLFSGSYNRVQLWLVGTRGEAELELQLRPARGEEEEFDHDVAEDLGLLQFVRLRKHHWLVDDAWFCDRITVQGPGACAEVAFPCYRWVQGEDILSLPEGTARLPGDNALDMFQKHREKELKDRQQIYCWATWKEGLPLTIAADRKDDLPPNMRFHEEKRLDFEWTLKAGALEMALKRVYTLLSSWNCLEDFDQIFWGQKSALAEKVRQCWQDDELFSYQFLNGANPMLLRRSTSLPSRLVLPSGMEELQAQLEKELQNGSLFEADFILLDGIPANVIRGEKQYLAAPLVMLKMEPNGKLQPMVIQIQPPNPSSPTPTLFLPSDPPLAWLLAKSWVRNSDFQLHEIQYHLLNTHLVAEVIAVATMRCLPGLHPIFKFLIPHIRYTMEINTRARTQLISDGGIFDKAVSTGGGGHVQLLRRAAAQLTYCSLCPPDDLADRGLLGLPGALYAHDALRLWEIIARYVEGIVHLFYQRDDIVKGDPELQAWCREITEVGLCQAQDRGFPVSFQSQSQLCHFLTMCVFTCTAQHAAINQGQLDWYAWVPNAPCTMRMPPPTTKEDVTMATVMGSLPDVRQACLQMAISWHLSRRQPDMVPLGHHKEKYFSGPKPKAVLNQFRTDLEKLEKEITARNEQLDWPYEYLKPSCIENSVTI
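Purified human 12hLO (150 nM final) in 25 mM Hepes, 0.01% Triton X-100, pH 7.0 was preincubated 15 min at room temperature with compound. Then 40 uM arachidonic acid was added, 30 min. Hydroperoxide was read by Fe-XO absorbance ratio 573/405 nm.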
IL-1B inflam inh: qHTS for Inhibitors of Inflammasome Signaling: IL-1-beta AlphaLISA Primary Screen | 360,000 compounds, 4.7% hits | AID 743279, 2014 | THP-1 LPS/ATP IL-1B secretion, AlphaLISA, 16 h; hits give low values | activity change, % at 57.5 µM; in the data active = activity change below about -50%; inconclusive = mostly about -30% to -49%
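Secreted IL-1B measured by AlphaLISA bead assay after 16 h compound exposure of THP-1 cells; compounds (final up to 57.5 uM) added 1 h before LPS (250 ng/mL) and ATP (1.25 mM) stimulation; lower signal means less secretion.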
* hit, by the source's call; ? = inconclusive; / = not tested or not shown; ! = not confirmed by another sample; [ ] = dose if it differs, or a comment. Many of the other results were omitted from the sample, so hits are more common in it than they were. Unless noted, calls follow the shape of the dose curve; as a rule, active = well fitted curve in the direction sought with a large enough effect; inconclusive = small, poorly fitted or top-dose-only effect, or another doubt; inactive = no such curve, though single readings can be large; an effect the other way counts as inactive or inconclusive. Unless noted, % is scaled to controls: 0 for no effect and ±100 for the full control effect.

SMILES	HT1080NT lethal	HT1080 IDH1KD tx	TDP1 cell noCPT	DT40 TDP1 CPT	ALOX12 inh	IL-1B inflam inh
O=c1c2c3c(nn2ccn1Cc1cccc(C(F)(F)F)c1)CCCC3	/	/	/	/	2.0%	/
CCCCN1C(C(=O)Nc2cc(C)on2)=C(O)c2ccccc2S1(=O)=O	9.2%	0.6%	-20.2%	6.0%	?	-9.1
Cc1ccc(-c2c(C(=O)NCc3ccc(F)cc3)oc(=O)c3ccccc23)cc1	-2.1%	-2.8%	20.6µM*!	?	-10.5%	?
COc1ccc(CSC(=N)N)cc1[N+](=O)[O-]	-5.8%	-6.9%	23.1µM*	23.1µM*	211.4%	-59.6*
CN1CCCC(CC2c3ccccc3Sc3ccccc32)C1 (stereo not drawn)	20.6µM*	18.4µM*	8.05µM*	?	-19.0%	-57.5*
CC(Sc1nnc(NC2CC2)s1)C(=O)Nc1ccc(N2CCOCC2)cc1 (stereo not drawn)	-0.3%	12.8%	-20.1%	2.6%	5.9%	-10.1
CCOC(=O)N1CCN(C(=O)C[C@@H]2C[C@@]3(C(=O)OC)CC(C)(C)CC=C3N(Cc3ccc4c(c3)OCO4)C2=O)CC1	-10.1%	-20.0%	18.4µM*	11.6µM*	1.0%	-1.9
COc1cc(CNCc2c(C(=O)O)c(C)n(Cc3c(C)cc(C)cc3C)c2C)cc(OC)c1OC	/	/	/	/	-55.6%	/
CC(=O)Oc1cc2c(C(=O)NCCCN3CCOCC3)c(C)oc2c2ccccc12	?	?	20.6µM*	14.6µM*	144.7%	17.2
COc1ccc(C(CC(=O)Nc2ccccc2OC)n2cccc2)cc1 (stereo not drawn)	-5.0%	-6.2%	10.3µM*	16.4µM*	-12.6%	-4.1
CCCNC(=O)c1ccc2c(c1)nc(C)n2-c1cccc(C)c1	22.7%	24.5%	?	16.4µM*!	4.2%	-29.7
CCOc1ccc(NCC(=O)c2ccc(C)cc2)cc1	-20.0%	-29.3%	?	?	?	-80.8*
CC(C)c1ccc2[nH]c(O)c(N=NC(=S)NCCc3ccccc3)c2c1	?	?	8.2µM*	18.4µM*	-17.9%	27.6
CCCCCN1CSC(=S)N(Cc2ccccc2)C1	-0.7%	-17.6%	3.66µM*	4.61µM*	?	-95.3*
CCCN(CC1CC1)c1nc(N)c(C#N)c(CC#N)c1C#N	-5.5%	-7.3%	18.4µM*	?	-15.5%	0.0
COc1ccc([N+](=O)[O-])cc1NC(=O)C(C)OC(=O)CN1C(=O)C2CC=CCC2C1=O (stereo not drawn)	-11.1%	-9.4%	-18.5%	7.9%	-2.4%	-62.9*
Cc1c(C(=O)OCCOc2ccccc2)[nH]c2c1C(=O)CC(c1ccccc1Cl)C2 (stereo not drawn)	/	/	1.46µM*	1.46µM*	?	/
COc1ccc(C(=O)Oc2ccccc2)cc1Br	/	/	/	/	-21.8%	/
COc1cccc(-c2cccc(-c3nc(C(=O)NCc4ccc5c(c4)OCO5)cc4c3[C@H](CCO)N(S(=O)C(C)(C)C)C4)c2)c1 (stereo partly drawn)	?	?	?	?	28.2µM*	-23.0
COc1cc(OC)cc(-c2sc3ccc(OC)cc3c2-c2ccc(OCCN3CCCCC3)cc2)c1	?	-28.9%	?	?	/	-22.8
COc1cc(C(=O)N2CCN(c3ccccc3)CC2)c2ccccc2n1	?	0.517µM*	0.731µM*	0.92µM*	-9.1%	78.2
CCN1c2cc(C(=O)Nc3ccc(C(F)(F)F)cc3)ccc2C(=O)N2CCCC21 (stereo not drawn)	/	/	/	/	-10.5%	/
COc1ccc(-c2noc(CNC(=O)c3cc(OC)c(OC)c(OC)c3)n2)cc1	/	/	-4.8%	-0.1%	-13.8%	/
O=C(O)c1ccccc1Nc1ccc([N+](=O)[O-])cc1	?	?	2.91µM*	-19.8%	-11.8%	15.2
CCOc1ccc(C2C(C(=O)Nc3ccccc3)=C(C)Nc3nc(-c4ccccc4)nn32)cc1OC (stereo not drawn)	/	/	?	?	-19.1%	/
SMILES	HT1080NT lethal	HT1080 IDH1KD tx	TDP1 cell noCPT	DT40 TDP1 CPT	ALOX12 inh	IL-1B inflam inh
COc1ccc(-c2cc(=O)oc3c(C)c(OC(=O)c4cccs4)ccc23)cc1	-7.1%	-0.8%	?	3.66µM*	-4.1%	-5.8
CC(=O)NC(Cc1ccc(I)cc1)C(=O)NCC(N)C(=O)c1ccccc1 (stereo not drawn)	-0.5%	1.4%	?	?	/	/
c1csc(-c2nc(NC3CC3)c3ccccc3n2)c1	/	/	/	/	6.1%	/
COc1ccc(Br)cc1CN(C)C(=O)Cc1ccc(S(=O)(=O)N2CCOCC2)s1	-0.9%	-9.9%	20.6µM*	?	-20.3%	-2.5
COc1cc(/C=N/N(c2ccccc2)c2ccccc2)ccc1O	18.4µM*	16.4µM*	-0.4%	-10.2%	0.0%	?
CCCOc1ccc(C(=O)N2CCCCC2CCN2CCOCC2)cc1 (stereo not drawn)	/	/	/	/	-3.7%	/
CN1CCc2cc(O)c(O)cc2C(c2ccccc2)C1 (stereo not drawn)	11.1%	-1.6%	?	-12.3%	?	-21.9
O=C(NC(=S)NCc1nc2ccccc2[nH]1)c1ccccc1F	-1.2%	4.6%	16.4µM*	23.1µM*	-0.4%	25.5
C[C@H](CO)N1C[C@H](C)[C@@H](CN(C)C(=O)Nc2ccccc2)OCc2cn(nn2)CCCC1=O	/	/	/	/	-18.3%	/
COc1ccccc1-c1cc(C(F)(F)F)nc(S(=O)(=O)CCCC(=O)Nc2ccc(F)c(Cl)c2)n1	/	/	?	-22.6%	-16.5%	/
COCCNc1oc(-c2ccc(COc3ccc(OC)cc3)o2)nc1C#N	/	/	?	-26.0%	?	/
CN(C)CCOc1ccc(-c2c(-c3ccccc3)sc3ccccc23)cc1	?	?	6.51µM*	10.3µM*	-13.0%	?
COc1cccc(-n2nnc3c(=O)n(C/C=C/c4ccccc4)cnc32)c1	-6.6%	-0.3%	-29.4%	-24.5%	17.5%	5.1
COc1ccc(CCNC(=O)C(C(=O)c2ccccc2)n2ccccc2=O)cc1OC (stereo not drawn)	6.1%	6.6%	5.8µM*	-19.6%	-13.7%	-1.8
CC(=O)Nc1ccc(Oc2ccc(-c3noc(C)n3)cc2)cc1	3.7%	4.0%	-25.8%	-0.3%	291.3%	-16.4
COC(=O)[C@H](Cc1ccccc1)NC(=O)NCCc1ccccc1F	14.7%	6.5%	6.9%	-0.3%	22.7%	25.2
CN(C)CC(=O)N1c2ccccc2CCc2ccc(NC(=O)c3ccc(N)cc3)cc21	-5.5%	3.1%	-3.9%	-2.8%	13.1%	-21.5
